Results filed as inconclusive are left out. Unmarked numbers belong to inactive results. Calls come from the whole dose curve; as a rule, active = well fitted inhibition curve with a large enough effect; inconclusive = small, poorly fitted or top-dose-only effect; inactive = flat fitted curve, though single readings scatter.

In the test the target is Aldehyde dehydrogenase, mitochondrial (Homo sapiens) (UniProt P05091). Put plainly: qHTS for Inhibitors of the Aldehyde Dehydrogenase Family (ALDH2) Primary screen (AID 2061308).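 Note: plate controls were vehicle for no effect and reference inhibitor for full effect; nearly all actives have a fitted effect of over 55% in size.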 The settings on record: ALDH2 enzyme inhibition qHTS, 1536-well; series mostly up to 56 µM; activity change, negative = inhibition: at the top concentration. In general terms: qHTS replaces the single test concentration by a dilution series.
Consider `COc1ccc(/C=C/C(=O)O[C@@H]2[C@@H](OC(C)=O)[C@@H](OC(C)=O)[C@H](O[C@H]3[C@@H]4C=CO[C@@H](O[C@@H]5O[C@H](CO)[C@@H](O)[C@H](O)[C@H]5O)[C@@H]4[C@@]4(CO)O[C@@H]34)O[C@H]2C)cc1`, for which the “activity change, negative = inhibition” value is 14.4% [at 16.9 µM].

For `COc1ccc(-c2ccccc2)cc1NS(=O)(=O)c1cc(Cl)cc(Cl)c1O`, the “activity change, negative = inhibition” value was 0.0613% [at 28 µM].

As for `C[C@@H]1O[C@@H](O[C@H]2[C@H](O)[C@@H](C(=O)O)O[C@@H](O[C@H]3CC[C@@]4(C)C(CC[C@]5(C)C4CC=C4C6CC(C)(C)CC[C@]6(C(=O)O)CC[C@]45C)C3(C)C)[C@@H]2O[C@@H]2OC[C@@H](O)[C@H](O)[C@H]2O)[C@H](O)[C@H](O)[C@H]1O` (some centres undefined), the “activity change, negative = inhibition” value was -4.46% [at 16.9 µM].

On to `CC(C)(C)c1nnc(NS(=O)(=O)c2ccccc2)s1`, for which the “activity change, negative = inhibition” value was 6.29%.

With `C=C(C)[C@@]1(O)C[C@@]2(C)C(=CC1=O)CC[C@@H](O)[C@@H]2C`, the “activity change, negative = inhibition” value is 26.2%.

Regarding `CC(=O)OC1CC2(C)C(CCC(C)C23Cc2c(O)cc(CO)c(C=O)c2O3)C(C)(C)C1O` (centres undefined), the “activity change, negative = inhibition” value is -6.32% [at 28 µM].

As for `O=C(O)C(O[C@@H]1O[C@H](CO[C@@H]2O[C@H](CO)[C@@H](O)[C@H](O)[C@H]2O)[C@@H](O)[C@H](O)[C@H]1O)c1ccccc1` (some centres undefined), the “activity change, negative = inhibition” value is -6.74% [at 28 µM].

Regarding `CC1CC(=O)C2C(O)(C1)CC(O)C13OC1c1c(O)cccc1C(=O)C23O` (centres undefined), the “activity change, negative = inhibition” value was -9.84%.

As to `CC1(C)OC[C@H](NC(=O)Nc2ccc(Br)cc2Br)[C@H](c2ccccc2)O1`, the “activity change, negative = inhibition” value was -2.96%.

In the case of `CC(C)=CCC[C@](C)(O[C@@H]1O[C@H](CO)[C@@H](O)[C@H](O)[C@H]1O)[C@H]1CC[C@]2(C)[C@@H]1[C@H](O)CC1[C@@]3(C)CC[C@H](O)C(C)(C)C3[C@@H](O[C@@H]3O[C@H](CO)[C@@H](O)[C@H](O)[C@H]3O[C@@H]3OC[C@@H](O)[C@H](O)[C@H]3O)C[C@]12C` (some centres undefined), the “activity change, negative = inhibition” value was 1.03% [at 16.9 µM].

As for `C[C@H]1CC[C@@]2(OC1)O[C@H]1CC3C4CC[C@H]5C[C@@H](O)[C@H](O)C[C@]5(C)C4=CC(=O)[C@]3(C)[C@H]1[C@@H]2C` (some centres undefined), the “activity change, negative = inhibition” value is 0.997% [at 28 µM].

In the case of `CC(C)c1ccc2c(c1)C(=O)CC1[C@@](C)(C(=O)O)CCC[C@]21C` (some centres undefined), the “activity change, negative = inhibition” value was -18.5%.

`CC1(C)CCCC2(C)C1CC(=O)C13CC(CCC12)C(O)(CO)C3` (centres undefined): the “activity change, negative = inhibition” value was -10.8%.

Consider `Cc1ccc(Cc2c(C)nc3nc(SCC(=O)NCCN4CCNCC4)nn3c2C)cc1`, for which the “activity change, negative = inhibition” value is -0.392%.

Regarding `COC1CC/C=C(\C)C(=O)Nc2cc(O)cc(c2)CC(C)CC(OC)C(O)C(C)/C=C(\C)C1OC(N)=O` (centres undefined), the “activity change, negative = inhibition” value is 5.75% [at 28 µM].

As for `CC#C[C@@H](CC(=O)O)c1ccc(OCc2ccc(CN3CCC4(C=Cc5ccccc54)CC3)s2)cc1`, the “activity change, negative = inhibition” value was 4.76%.

Regarding `CC(C)=CCC[C@](C)(O[C@@H]1O[C@H](CO[C@@H]2OC[C@H](O)[C@H](O)[C@H]2O)[C@@H](O)[C@H](O)[C@H]1O)[C@H]1CC[C@]2(C)[C@@H]1[C@H](O)C[C@@H]1[C@@]3(C)CC[C@H](O[C@@H]4O[C@H](CO)[C@@H](O)[C@H](O)[C@H]4O[C@@H]4O[C@H](CO)[C@@H](O)[C@H](O)[C@H]4O)C(C)(C)[C@@H]3CC[C@]12C`, the “activity change, negative = inhibition” value is 5.43% [at 28 µM].

For the compound `C#CCCCn1cc(-c2cccc3c2N[C@H](C)CC(=O)N3)cn1`, the “activity change, negative = inhibition” value is 11.8%.

With `Cc1cnc(NC(=O)Nc2cc(Br)c(C)cc2OCC2CNCCO2)cn1` (centres undefined), the “activity change, negative = inhibition” value was -3.54%.

Consider `CO[C@@]12CC3[C@@H]([C@@H](O)[C@@H](OC(C)=O)C4[C@](C)(COC(C)=O)CCC[C@]34C)[C@@H](C)C1=CC(=O)O2` (some centres undefined), for which the “activity change, negative = inhibition” value is 20% [at 28 µM].

As to `CC1=C(C(=O)O)/C(=C\CO[C@@H]2O[C@H](CO)[C@@H](O)[C@H](O)[C@H]2O)C(OC(=O)/C=C/c2ccc(O)cc2)C1` (some centres undefined), the “activity change, negative = inhibition” value is 9.2% [at 28 µM].

Consider `COc1c(/C=C/C(C)(C)O)ccc2c1C(=O)OCc1cc(C)cc(O)c1O2`, for which the “activity change, negative = inhibition” value is -3.96%.

As for `CC1CC(=O)C2=C(C1)C1OC1C1(O)C2C(=O)c2cccc(O)c2C1O` (centres undefined), the “activity change, negative = inhibition” value was -12.7%.

Regarding `COc1c(C)c(OCC=C(C)C)cc2c1CNC2=O`, the “activity change, negative = inhibition” value is 3.79%.

Regarding `Cc1ccc(C)c(NS(=O)(=O)c2cc(C(=O)Nc3ccccc3-c3ccccc3)ccc2C)c1`, the “activity change, negative = inhibition” value is -12.1%.

Consider `CC(=O)OC[C@]1(O)[C@H]2[C@H](OC(=O)CC(C)C)OC=C(CO[C@@H]3O[C@H](CO)[C@@H](O)[C@H](O)[C@H]3O)[C@H]2C[C@@H]1O`, for which the “activity change, negative = inhibition” value is 2.64% [at 28 µM].

Take `COc1cc(CCc2ccccc2)c(C(=O)O)c2c1CC(C(C)(C)O)O2` (centres undefined): the “activity change, negative = inhibition” value was -11%.

Consider `C=C[C@]1(C)C=C2CCC3C(C)(CCC[C@@]3(C)C(=O)O)C2CC1` (some centres undefined), for which the “activity change, negative = inhibition” value is -5.21%.

Take `COc1cc(C(=O)OC[C@@]2(O)CO[C@@H](O[C@H]3[C@H](Oc4ccc(C(=O)O)cc4OC)O[C@H](CO)[C@@H](O)[C@@H]3O)[C@@H]2O)ccc1O`: the “activity change, negative = inhibition” value was 4.69% [at 16.9 µM].
